Assay outcomes: PubChem BioAssay, National Center for Advancing Translational Sciences (NCATS)
An excerpt weighted towards active compounds, which were near 3.4% of everything screened.
VDR inh: Inhibitors of the vitamin D receptor (VDR): qHTS. Vitamin D3 receptor (Homo sapiens), P11473. VDR-SRC2-3 peptide fluorescence polarization, 2 h. Potency, µM, inactives show max response, negative = inhibition, most hits filed as inhibitors. 400,000 compounds, 0.93% hits. AID 504847, 2011; also: % is scaled to controls: 0 for no effect and ±100 for the full control effect
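Signal is fluorescence polarization, reporting how far test compounds block the interaction of VDR with the SRC2-3 coregulator peptide after a 2 h room-temperature incubation.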
PLK1 PBD block: qHTS for Inhibitors of PLK1-PDB (polo-like kinase 1 - polo-box domain): Primary Screen | Serine/threonine-protein kinase PLK1 (Homo sapiens), P53350 | Plk1 PBD binding of FITC phosphopeptide, fluorescence polarization | Potency, µM, inactives show max response, negative = inhibition, hits mostly inhibitors | 360,000 compounds, 2.8% hits | AID 720504, 2013; also: series mostly up to about 57 µM; % is scaled to controls: 0 for no effect and ±100 for the full control effect; nearly all actives have a fitted effect of over 65% in size
GLS inh: qHTS for Inhibitors of Glutaminase (GLS). Glutaminase kidney isoform, mitochondrial (Homo sapiens), O94925. GLS enzymatic activity, qHTS titration. Potency, µM (doses to about 45.5 µM), for inactives: top-dose activity change, negative = inhibition, actives largely listed as inhibitors. 410,000 compounds, 0.21% hits. AID 624170, 2012; also: % is scaled to controls: 0 for no effect and ±100 for the full control effect
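hKGA; 45 mM KH2PO4 pH 8.2 + 0.02% Tween-20; cpd via pin tool; 1 mM Gln soln; GluOx/HRP/Amplex Red; RT 30 min; fluor. t0 & final.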
Mito fusion act: qHTS Assay for Small Molecule Inhibitors of Mitochondrial Division or Activators of Mitochondrial Fusion; 320,000 compounds, 0.23% hits; Potency, µM (titrated, usually from 46.1 µM), without a hit: at the top dose growth rescue (activation), actives largely listed as activators; S. cerevisiae fusion-defective mutant growth rescue, CellTiterGlo 48 h; also: % of control where 0% means no effect; nearly all actives have a fitted effect of over 45% in size
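Read-out: ATP-based luminescence (CellTiterGlo, 10 min ambient) reporting growth of fusion-defective ts yeast after 48 hours at 37C on glycerol/ethanol YPEG medium in the presence of compound.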
KAT2A inh: qHTS Assay for Inhibitors of GCN5L2; Histone acetyltransferase KAT2A (Homo sapiens), Q92830; GCN5L2 HAT assay, ThioGlo1 CoA-SH fluorescence; Potency, µM (titrated, usually from 58.9 µM), without a hit: at the highest dose activity change, negative = inhibition, hits mostly inhibitors; 390,000 compounds, 0.21% hits; AID 504327, 2011; also: % is scaled to controls: 0 for no effect and ±100 for the full control effect
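Fluorescence readout, Ex340nm/Em540nm: ThioGlo1 (50uM final) reacts with free CoA thiol released as 20nM GCN5L2 acetylates H3(1-25) peptide (75uM) using acetyl-CoA (70uM). Compound and enzyme sat 15 min beforehand; 20 min room-temperature reaction.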
PKM2 activator: qHTS Assay for Activators of Human Muscle isoform 2 Pyruvate Kinase; Potency, µM (doses to about 57.5 µM), inactives show at the top dose activation, hits mostly activators; purified PKM2, Kinase-Glo ATP luminescence, activation; response scale: 0% is enzyme alone, no compound; Pyruvate kinase PKM (Homo sapiens), P14618; 260,000 compounds, 0.34% hits; also: % is scaled to controls: 0 for no effect and ±100 for the full control effect; nearly all actives have a fitted effect of over 55% in size
Target sequence (P14618 whole entry, looked up, canonical isoform): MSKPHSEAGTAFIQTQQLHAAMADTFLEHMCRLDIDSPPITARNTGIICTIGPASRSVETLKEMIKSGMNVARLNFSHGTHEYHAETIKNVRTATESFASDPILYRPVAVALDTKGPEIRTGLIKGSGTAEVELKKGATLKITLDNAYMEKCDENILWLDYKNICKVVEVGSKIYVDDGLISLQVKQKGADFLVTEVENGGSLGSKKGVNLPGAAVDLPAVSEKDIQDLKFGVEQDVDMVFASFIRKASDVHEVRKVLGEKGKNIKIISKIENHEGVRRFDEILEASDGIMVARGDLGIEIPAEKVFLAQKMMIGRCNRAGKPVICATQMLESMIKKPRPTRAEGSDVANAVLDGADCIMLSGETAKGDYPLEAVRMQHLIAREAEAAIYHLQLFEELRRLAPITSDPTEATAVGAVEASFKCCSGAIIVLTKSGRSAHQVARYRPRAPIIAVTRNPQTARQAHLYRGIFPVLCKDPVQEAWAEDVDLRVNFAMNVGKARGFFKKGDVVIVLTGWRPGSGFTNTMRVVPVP
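Purified hPK-M2 (>95% pure) converted ADP (0.1 mM final) to ATP with 0.5 mM PEP in 50 mM imidazole pH7.2, KCl, MgCl2, Tween 20, BSA; 1 h at room temperature. ATP detected by Kinase-Glo luminescence.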
* marks the source's active call; other numbers are inactive results; ! = a repeat was not active; [ ] = dose if it differs, or a comment. Calls follow the shape of the dose curve; as a rule, active = well fitted curve in the direction sought with a large enough effect; inconclusive = small, poorly fitted or top-dose-only effect, or another doubt; inactive = no such curve, though single readings can be large; an effect the other way counts as inactive or inconclusive. Potency is read from the fitted curve at half-maximal effect.

CCOC(=O)c1cc(-c2cccnc2)nn1-c1ccccc1C was read as VDR inh inconclusive, PLK1 PBD block 27µM*, GLS inh 66%, Mito fusion act -3%, KAT2A inh -1% and PKM2 activator 3%.
`COc1cccc(NC(=O)CN(C)CC(=O)Nc2ccc(Cl)cc2[N+](=O)[O-])c1` gave VDR inh -10%, PLK1 PBD block 3%, GLS inh -6%, Mito fusion act -4%, KAT2A inh -7% and PKM2 activator 3.2µM*.
For CN1CCN(c2ncc3nc(-c4cccs4)c(=O)n(C[C@H]4CCCO4)c3n2)CC1 the results were VDR inh 0% and KAT2A inh inconclusive.
COc1ccc(CNC(=O)c2nn(C)c3c2CS(=O)(=O)c2ccccc2-3)cc1 was read as VDR inh 79µM*!, PLK1 PBD block 2%, GLS inh -1%, Mito fusion act inconclusive, KAT2A inh 2% and PKM2 activator 2%[0.46 µM].
Screening COc1ccc(NC(=O)c2cc3c(-c4ccc(OC)c(OC)c4)nn(C)c3s2)cc1OC returned VDR inh 21%, PLK1 PBD block 1%, GLS inh 4%, Mito fusion act -2%, KAT2A inh -20% and PKM2 activator -16%.
`COC(=O)c1ccc(NC(=O)CCS(=O)(=O)c2ccc3c(c2)NC(=O)C(C)S3)cc1` (stereo not drawn) gave VDR inh inconclusive, PLK1 PBD block 6µM*, GLS inh 1%, Mito fusion act 0% and KAT2A inh 2%.
COc1ccc(CCNc2ncnc3c2nnn3C)cc1OC was read as VDR inh 15%, GLS inh 3% and KAT2A inh 0%.
`CN1C(=O)/C(=C\C(=O)c2cccs2)c2ccccc21` gave VDR inh 28µM*, PLK1 PBD block 17µM*, GLS inh 4%, Mito fusion act 2%, KAT2A inh 2% and PKM2 activator 1%.
Screening CN(CC(=O)Nc1ccccc1Cl)C(=O)CN1C(=O)C2CC=CCC2C1=O (stereo not drawn) returned VDR inh -16%, PLK1 PBD block -13%, GLS inh 1% and KAT2A inh -3%.
For Brc1ccc(C2=Nn3c(Cn4nnc5ccccc54)nnc3SC2)cc1 the results were VDR inh inconclusive, PLK1 PBD block 12µM*, GLS inh -22%, Mito fusion act -1%, KAT2A inh -20% and PKM2 activator -9%.
Screening Oc1ccc(-c2nc3ccc4ccccc4c3c3c2CCC3)cc1O returned VDR inh -24%, PLK1 PBD block -12%, GLS inh -11%, Mito fusion act 16µM*, KAT2A inh 0% and PKM2 activator inconclusive.
Screening O=C(NCc1ccccc1Cl)c1ccc2sc([C@H]3C[C@H](O)[C@@H](CO)O3)nc2c1 returned PLK1 PBD block -8% and GLS inh 9%.
Screening CCCCNc1ccc(S(N)(=O)=O)cc1[N+](=O)[O-] returned Mito fusion act 0%, KAT2A inh -3% and PKM2 activator inconclusive.
Cc1ccc(C)c(NC(=S)c2ccccn2)c1 was read as VDR inh -14%, PLK1 PBD block 24µM*, GLS inh 11%, Mito fusion act -7%, KAT2A inh 2% and PKM2 activator -9%.
Screening Cc1ccc(NC(=O)NNC(=O)c2ccc3c(c2)NC(=O)C(C)(C)O3)cc1 returned VDR inh -8%, PLK1 PBD block 3%, GLS inh inconclusive, Mito fusion act -4% and KAT2A inh -1%.
Cc1noc(C)c1CSc1nc2ccccc2nc1NS(=O)(=O)c1ccc(Cl)cc1 was read as VDR inh -7%, PLK1 PBD block 6µM*, GLS inh 3%, Mito fusion act 16%, KAT2A inh -15% and PKM2 activator -2%.
For CC(=O)c1c(C)nc2ccccc2c1N the results were VDR inh 0%, PLK1 PBD block 2%, GLS inh 17%, Mito fusion act 2%, KAT2A inh -8% and PKM2 activator -3%.
`COc1ccccc1N1C(=O)C2C3C=CC(CC3)C2C1=O` (stereo not drawn) gave VDR inh -22%, PLK1 PBD block -13%, GLS inh -5%, Mito fusion act 2%, KAT2A inh -2% and PKM2 activator 11%.
CCN(CC)S(=O)(=O)c1ccc2c(c1)nc(CCC(=O)OCC(=O)Nc1cc(Cl)cc(Cl)c1)n2C was read as VDR inh 13%, PLK1 PBD block 1%, GLS inh 83%, Mito fusion act -6%, KAT2A inh -3% and PKM2 activator -5%.
For C/C(=C\C(=O)OCCCCCCCCC(=O)O)C[C@@H]1OCC(C[C@H]2O[C@H]2[C@@H](C)[C@H](C)O)[C@@H](O)[C@H]1O (stereo partly drawn) the results were VDR inh -7% and KAT2A inh 30%.
For COc1cccc(NS(=O)(=O)c2ccc3c(c2)n(C)c(=O)c(=O)n3C)c1 the results were VDR inh -10%, PLK1 PBD block -4%, GLS inh 5%, Mito fusion act -2%, KAT2A inh -2% and PKM2 activator 1.1µM*.
For CSc1cccc(NC(=O)COc2ccccc2)c1 the results were VDR inh -21%, PLK1 PBD block 3µM*, GLS inh inconclusive, Mito fusion act 0%, KAT2A inh -5% and PKM2 activator -3%.
`O=C(O)CSc1cc(C(=O)c2cc(F)ccc2O)cn2c(=O)c3c(-c4ccccc4)csc3nc12` gave VDR inh -14%, PLK1 PBD block inconclusive, GLS inh 9%, Mito fusion act 5%, KAT2A inh inconclusive and PKM2 activator 7%.
FC(F)(F)c1ccccc1-c1ccc2ncnc(NC3CC3)c2c1 was read as VDR inh inconclusive and KAT2A inh -14%.
For CC(C(=O)OCC(=O)c1ccccc1)N1C(=O)c2ccccc2C1=O (stereo not drawn) the results were VDR inh inconclusive, PLK1 PBD block 30µM*, GLS inh -18%, Mito fusion act -1%, KAT2A inh -6% and PKM2 activator 11%.
Screening CCc1ccc(-c2nnn(CCC#N)n2)cc1 returned VDR inh -3%, PLK1 PBD block -8%, GLS inh 1%, Mito fusion act -2%, KAT2A inh -3% and PKM2 activator -5%.
Screening Cc1ccc(CNC(=O)c2nn(C)c3c2CS(=O)(=O)c2ccccc2-3)cc1 returned VDR inh -26%, PLK1 PBD block 30µM*, GLS inh 18%, Mito fusion act inconclusive and KAT2A inh -3%.
